Sampled rows, rich in hits. Any-hit rate of the full collection: about 1.4%.
MazEF act: MazEF (E. coli) toxin RNase activation | FAM/BHQ RNA-DNA oligo cleavage fluorescence, 5 h | 350,000 compounds, 0.32% hits | activation, % at 20 µM | P0AE70; in the data active means activation above about 50%
Target sequence (P0AE70 whole entry, looked up): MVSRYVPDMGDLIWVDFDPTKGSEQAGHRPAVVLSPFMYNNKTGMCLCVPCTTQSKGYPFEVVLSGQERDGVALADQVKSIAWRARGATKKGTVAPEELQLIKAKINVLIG
DUSP3 inh: inhibitors of human VHR1 phosphatase (DUSP3). P51452. recombinant VHR phosphatase, pNPP absorbance. inhibition, % at 13.3 µM. 290,000 compounds, 0.52% hits. AID 1654; in the data active means inhibition above about 50%
Target sequence (P51452 whole entry, looked up): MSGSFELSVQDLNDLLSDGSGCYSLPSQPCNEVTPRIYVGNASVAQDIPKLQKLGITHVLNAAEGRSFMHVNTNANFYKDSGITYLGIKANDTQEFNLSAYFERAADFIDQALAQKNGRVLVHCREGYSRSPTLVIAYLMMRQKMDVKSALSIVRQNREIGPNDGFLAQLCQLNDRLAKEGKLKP
CCHFV vOTU inh: blocks the CCHF virus ovarian tumor domain protease | CCHFV vOTU protease, Pep-AMC fluorescence | inhibition, % at 11.5 µM | 370,000 compounds, 0.55% hits | AID 651958; in the data active means inhibition above about 30%; further: 0% = vehicle wells with enzyme and 100% = no enzyme wells
BJeLR viability: BJeLR cell viability loss; BJeLR (HRASV12) viability, CellTiter-Glo ATP luminescence, 48 h; inhibition, % (test concentration not listed); 300,000 compounds, 0.17% hits; in the data active means inhibition above about 50%
SARS 3CLpro inh: SARS-CoV 3CLpro protease inhibition | P0C6X7 | recombinant SARS-CoV 3CLpro, quenched FRET peptide cleavage | inhibition, % at 6 µM | 290,000 compounds, 0.14% hits | AID 1706; in the data active means inhibition above about 12%
The depositor's hits bear a star; nt = no result shown.

SMILES	MazEF act	DUSP3 inh	CCHFV vOTU inh	BJeLR viability	SARS 3CLpro inh
c1ccc(-c2nnc3n2N=C(c2ccc4ccccc4c2)CS3)nc1	nt	nt	1	nt	nt
CN(C)CCCNC(=O)C[C@@H]1CC[C@@H]2[C@H](COc3ccc(NC(=O)c4cccc(F)c4)cc3C(=O)N2C)O1	nt	nt	-1	nt	nt
CCOC(=O)[C@@]12CCCC3=C1N(CCC3)C(=O)[C@H]2CC(=O)N1CCOCC1	nt	nt	-1	nt	nt
CCN(CC)CC(=O)n1c2c(c3ccccc31)CCCC2	10	0	0	-1	4
COc1ccnc2c1c(=O)n(Cc1c(F)cccc1Cl)c(=O)n2C	7	50*	-1	7	-3
O=C(OCc1cn(Cc2ccc(C(F)(F)F)cc2)nn1)N1CCOCC1	nt	nt	2	nt	nt
CC1(C)CC(CC(=O)NC(=S)Nc2ccc([N+](=O)[O-])cc2)C(=O)O1 (stereo not drawn)	-2	9	1	-5	-5
O=C(N/N=C(\c1ccccc1)c1cccnc1)c1cccc(F)c1	-11	32	11	67*	-1
O=C(Nc1nc2ncccn2c1-c1ccc(C(F)(F)F)cc1)C1CC1	nt	nt	-48	nt	nt
CCCCOc1ccc(C(=O)N/C(=C/C=C/c2ccccc2)C(=O)O)cc1	-3	-12	29	2	4
Cc1ccc(OCc2nnc(SCC(=O)Nc3ccc(OCc4ccccc4)cc3)n2-c2ccc(Cl)cc2)cc1	nt	nt	9	nt	nt
CCOC(=O)CC[C@@H]1CC[C@]2(CCCN(S(=O)(=O)C3CCCCC3)C2)O1	nt	nt	4	nt	nt
CCOc1ccc(NC(=O)CNC(=O)c2nn(-c3ccc(OC)cc3)c(=O)c3ccccc23)cc1	73*	12	11	-4	6
COc1ccc(CCNC(=O)c2ccc(S(=O)(=O)N(C)c3ccccc3)cc2)cc1OC	5	52*	14	-7	2
CCOc1ccccc1C(=O)Nc1cc(Cl)ccc1O	68*	9	2	2	7
O=C1c2cccc3c(O)ccc(c23)C(=O)N1Cc1ccccc1	380*	30	12	-6	-5
CC(=O)N1CCC(N(CCCOC(C)C)S(=O)(=O)c2ccc([N+](=O)[O-])cc2)CC1	-1	53*	4	1	-8
O=C1N=C(N2CCOCC2)S/C1=C/c1ccc(-c2ccccc2Cl)o1	107*	0	-5	-5	-6
Cc1nnsc1C(=O)N/N=C/c1ccc2ccccc2c1O	-27	14	6	61*	1
C=C(C)/C=C1/C(Cc2ccccc2)N(CC2CC2)C(=N)N1C(=O)OCc1ccccc1 (stereo not drawn)	nt	nt	6	nt	nt
COC(=O)[C@@]12CCCCC=C1N(CCc1ccc(Cl)cc1)C(=O)[C@H]2CC(=O)NCC12CC3CC(CC(C3)C1)C2	nt	nt	9	nt	nt
Cn1c2ccccc2c(=O)c2c(=O)n(Cc3cccc4ccccc34)cnc21	nt	nt	4	nt	nt
CC(CN1CCOCC1)OC(=O)c1cccc(Br)c1 (stereo not drawn)	5	18	14	-9	-4
O=C(Nc1ccc(C(F)(F)F)cc1)OC1CCC12CCCCC2 (stereo not drawn)	nt	nt	14	nt	nt
COc1nccnc1NS(=O)(=O)c1ccc(NC(=S)NC(=O)c2ccccc2)cc1	-6	52*	4	14	-1
SMILES	MazEF act	DUSP3 inh	CCHFV vOTU inh	BJeLR viability	SARS 3CLpro inh
Nc1nc(N)c2c(ccc3nccc32)[nH]1	-5	3	-181	66*	-5
COC(=O)c1cc(CNC(=O)c2ccc(S(=O)(=O)N(C)c3ccccc3)cc2)ccc1OC	4	nt	-1	nt	nt
O=c1[nH]c(-c2ccc(O)cc2)nc2scc(-c3cccs3)c12	12	23	-6	5	3
COc1ccc(-c2cc(C)no2)cc1S(=O)(=O)N1CCOc2ccc(C)cc21	76*	-1	6	-12	2
CCOc1ccc(-n2nc3ccc(NC(=O)c4ccc5c(c4)OCCO5)cc3n2)cc1	59*	12	18	9	4
CN(CC(=O)Nc1ccccc1Br)c1ncnc2sccc12	57*	-2	-8	3	2
O=C(Nc1ccccc1[N+](=O)[O-])NC1CCCCN(Cc2cccc(Cl)c2)C1=O (stereo not drawn)	nt	nt	14	nt	nt
C=CC[C@@H]1NN2C(=O)[C@@H](CCc3ccccc3)[C@@H]3c4ccccc4C=NN3[C@@H]2c2ccccc21	nt	nt	6	nt	nt
Cc1ccc(S(=O)(=O)/N=C2\C=C(NS(=O)(=O)c3ccccc3)C(=O)c3ccccc32)c(C)c1	-5	nt	11	nt	nt
O=C(NCCc1ccc(C(F)(F)F)cc1)C1CCC(=O)N(CCc2cccc(F)c2)C1 (stereo not drawn)	64*	10	-3	-5	-2
Cc1ccc(N2C(N)=C(C#N)C(c3cccnc3)C3=C2CCCC3=O)cc1 (stereo not drawn)	0	7	9	-1	-4
